Assay results from paper PMC4336329 (PLoS ONE, 2015).
Screen size: about 310,000 compounds; about 14,000 (4.5%) showed an effect of 50% or more. The effect is printed as a negative number. The sample as a whole holds a higher share of strong results than the screen did.

molecular target: human ether-à-go-go-related gene (hERG) potassium channel (human, UniProt Q12809); experiment: primary screen, population patch clamp on CHO cells stably expressing hERG; higher = less effect of the substance
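Note: peak tail current of the secondary pulse compared with the same well before compound.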

human ether-à-go-go-related gene (hERG) potassium channel, sequence (Q12809 whole entry, looked up): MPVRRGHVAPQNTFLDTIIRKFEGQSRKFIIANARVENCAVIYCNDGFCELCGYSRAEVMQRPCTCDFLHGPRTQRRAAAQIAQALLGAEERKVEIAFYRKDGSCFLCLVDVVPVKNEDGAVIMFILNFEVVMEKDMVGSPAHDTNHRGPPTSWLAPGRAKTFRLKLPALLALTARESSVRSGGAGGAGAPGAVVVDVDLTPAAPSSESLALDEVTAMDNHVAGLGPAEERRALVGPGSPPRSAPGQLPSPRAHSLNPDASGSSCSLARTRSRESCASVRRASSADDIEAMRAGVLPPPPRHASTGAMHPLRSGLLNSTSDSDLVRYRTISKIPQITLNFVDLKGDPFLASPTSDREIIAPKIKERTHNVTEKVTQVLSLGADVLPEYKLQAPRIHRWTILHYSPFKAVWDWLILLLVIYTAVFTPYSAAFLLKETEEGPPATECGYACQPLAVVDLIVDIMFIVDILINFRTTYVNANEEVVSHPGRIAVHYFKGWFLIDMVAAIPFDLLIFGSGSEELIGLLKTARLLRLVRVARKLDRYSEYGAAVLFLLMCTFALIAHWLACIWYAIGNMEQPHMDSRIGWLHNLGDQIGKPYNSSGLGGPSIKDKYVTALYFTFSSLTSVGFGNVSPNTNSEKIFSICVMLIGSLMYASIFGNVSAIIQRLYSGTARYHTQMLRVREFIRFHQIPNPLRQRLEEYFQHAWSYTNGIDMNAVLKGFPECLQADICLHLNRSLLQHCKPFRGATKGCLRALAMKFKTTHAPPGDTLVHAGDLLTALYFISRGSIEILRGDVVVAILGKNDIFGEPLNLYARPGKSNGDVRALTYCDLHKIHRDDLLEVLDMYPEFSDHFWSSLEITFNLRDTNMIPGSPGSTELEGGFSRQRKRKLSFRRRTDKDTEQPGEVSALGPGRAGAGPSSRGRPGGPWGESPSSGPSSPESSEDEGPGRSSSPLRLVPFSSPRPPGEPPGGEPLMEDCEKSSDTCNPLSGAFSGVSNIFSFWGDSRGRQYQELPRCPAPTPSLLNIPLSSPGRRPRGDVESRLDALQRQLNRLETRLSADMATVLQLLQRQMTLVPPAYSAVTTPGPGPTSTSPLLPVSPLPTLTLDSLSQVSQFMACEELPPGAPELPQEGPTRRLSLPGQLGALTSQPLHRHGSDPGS

SMILES | hERG current change (%, negative = inhibition) at 10uM
O=C(NCc1ccccc1)C1Cc2ccccc2CN1C(=O)c1ccco1 (stereo not shown) | -12.2%
COc1ccc(CNC(=O)CN(Cc2ccc(Cl)cc2)S(=O)(=O)c2ccccc2)cc1 | -12.5%
CCN(C(=O)COC(=O)c1ccc(OC)c(S(=O)(=O)N(C)Cc2ccccc2)c1)C1CCS(=O)(=O)C1 (stereo not shown) | -30.9%
CCOc1ccc(NC(=O)CSc2n[nH]c(N)n2)c([N+](=O)[O-])c1 | -6.62%
O=C(c1cccs1)N1CCC(C(=O)N2CCN(Cc3ccc4c(c3)OCO4)CC2)CC1 | -59.9%
Cc1cc(C)cc(NC(=O)C2CCN(C(=O)[C@@H]3Cc4ccccc4CN3)CC2)c1 | -67.7%
O=C(NCCNS(=O)(=O)c1ccccc1)c1ccc([N+](=O)[O-])cc1 | -12%
CC1(C)CC(C)(c2ccc(O)cc2O)N(c2cccc(Cl)c2)C(=S)N1 (stereo not shown) | 2.04%
CN(C)/C=C(\C(=O)c1ccc(F)cc1F)c1nnnn1-c1ccccc1 | 21.1%
CCN(CC)S(=O)(=O)c1ccc(OC)c(NC(=O)c2cccc([N+](=O)[O-])c2C)c1 | -63.8%
CCc1cc2c(=O)n(N)c(CCC(=O)O)nc2s1 | -8.56%
NC(=O)CSc1nc2sc(-c3ccccc3)cc2c(=O)n1N | 11%
Cc1ccc(C)c(NC(=S)N2CCC(NC(=O)c3cccc(F)c3)CC2)c1 | 1.08%
O=C(COc1ccc(S(=O)(=O)N2CCCCC2)cc1)N1CCN(Cc2ccccc2)CC1 | -32.5%
Cc1ccnc(NC(=S)NC(=O)c2ccco2)c1 | -10.3%
O=C(NCCCN1CCOCC1)c1ccccc1N1C(=O)[C@@H]2Cc3c([nH]c4ccccc34)C(c3cccc(Cl)c3)N2C1=O (stereo partly shown) | -72.3%
Cc1ccc([N+](=O)[O-])c(OCCN2CCc3ccccc3C2)c1.O=C(O)C(=O)O | -23.3%
CC(=O)N1CCc2c(sc(NC(=O)CCS(=O)(=O)c3ccccc3)c2C(N)=O)C1 | 5.3%
O=C(NCCCN1CCCC1)c1ccc(CSCc2cccc(Cl)c2)o1 | -61.8%
COc1ccc(C2=NS(=O)(=O)N(C)C(C(=O)NCc3ccccn3)=C2)cc1 | -33.9%

SMILES | hERG current change (%, negative = inhibition) at 10uM
O=c1cc(CO)occ1OCc1cccc(F)c1 | -9.93%
Cc1[nH]c2c(C(F)(F)F)cccc2c1CCN.Cl | -1.49%
CCN(CC)CCNc1ncnc2c1sc1nc(N3CCCC3)c3c(c12)CC(C)(C)OC3 | -65.5%
O=C(c1cccc([N+](=O)[O-])c1)c1ccc2c(c1)OCCOCCOCCO2 | -52.8%
O=C(NNC(=O)c1ccc(S(=O)(=O)N2CCOCC2)cc1)c1ccccc1 | 17.5%
CCc1cc2c(=O)n(Cc3ccco3)c(SCC(=O)N3CCCc4ccccc43)nc2s1 | -23.4%
Cc1ccc(-c2nnc(SCC(=O)Nc3ccc(S(=O)(=O)N4CCCCCC4)cc3)o2)cc1 | -7.29%
O=C(Nn1c(-c2ccc(Br)cc2)nc2ccccc2c1=O)c1ccncc1 | 20.2%
CCOc1cc2c(cc1OCC)-n1cccc1C(c1cc(C)c(OC)cc1C)NC2.Cl (stereo not shown) | -62.1%
O=C(Nc1nc(-c2ccc(F)cc2)cs1)C1CCCO1 (stereo not shown) | -6.67%
COc1cccc(CNC(=O)c2ccccc2SCC(=O)N2CCCC2)c1 | -22.7%
O=C(CN(C(=O)c1csnn1)c1cccc(F)c1)NCc1ccc2c(c1)OCO2 | -7.22%
COC(=O)c1nnn(-c2nonc2N)c1CSCCO | 14.6%
CCOc1ccc(/C=N/N(C)c2ccccc2)cc1OC | 15.8%
O=C(NCc1cccc(C(F)(F)F)c1)C1CCCN(c2ncccn2)C1 (stereo not shown) | -37.1%
Cl.O=C(CN1CCC(NC(=O)c2ccccc2F)CC1)Nc1ccc2c(c1)OCCO2 | 6.04%
O=C1OC(c2ccc(Cl)cc2)=N/C1=C\N1CC2CC(C1)c1cccc(=O)n1C2 (stereo not shown) | -72%
CC(=O)c1cccc(OCc2cc(C(=O)NC(C)Cc3cccnc3)no2)c1 (stereo not shown) | -6.23%
CC1CCC(NC(=O)CSc2nnnn2C)CC1 (stereo not shown) | 6.96%
CCN(CC(=O)Nc1ccc(S(=O)(=O)N2CCOCC2)cc1)Cc1ccccc1 | -16.5%

SMILES | hERG current change (%, negative = inhibition) at 10uM
O=S(=O)(Nc1cccc(-n2cnnn2)c1)c1ccccc1C(F)(F)F | 12%
CSc1nc(C(=O)N2CCc3c([nH]c4ccccc34)C2c2ccccn2)cs1 (stereo not shown) | -4.85%
CC(=O)Nc1ccc(NC(=O)C2CCN(C(=O)C3CC(=O)N(c4ccc(C)cc4)C3)CC2)cc1 (stereo not shown) | 12.4%
CCc1ccc2oc(C(=O)N3CCN(C)CC3)cc(=O)c2c1 | -32.4%
CCOC(=O)N1CCN(CC(O)COC(CC)c2ccccc2)CC1.Cl (stereo not shown) | -19.6%
CC1CCCCN1c1ncnc2ccccc12.Cl (stereo not shown) | -7.46%
COc1ccccc1N1CCN(C(=O)CCCN2C(=O)c3cccc4cccc(c34)C2=O)CC1.Cl | -70.9%
O=S(=O)(Nc1ncccn1)c1ccc(NC(=S)NCc2cccnc2)cc1 | 33.8%
CCC(CC)COC(=O)C(C#N)c1nc2ccccc2nc1N1CCOCC1 (stereo not shown) | -7.91%
Cc1ccc(SCCC(=O)NCc2ccco2)cc1 | -3.96%
CN1CCN(c2nc3c(c(=O)[nH]c(=O)n3C)n2Cc2ccc(Cl)cc2)CC1 | -15.5%
CCN(Cc1ccccc1)S(=O)(=O)c1cc(C(=O)NCC2CCCCC2)ccc1OC | -9.52%
COc1ccccc1CNC(=O)C1CC2Cn3c(nc4ccccc43)C2N1C (stereo not shown) | -9.34%
CC(=O)N1CCN(Cc2nc3cc(NC(=O)c4cccc(Br)c4)ccc3n2C)CC1 | -70%
COc1ccc(N2CCN(C(=O)CSc3ncccc3-c3nc4ccccc4[nH]3)CC2)cc1 | -53.4%
CCSc1ccc2c(c1)N(CCCN1CCN(C)CC1)c1ccccc1S2.O=C(O)CC(O)C(=O)O | -54.2%
CCn1cc(/C=N\NC(=O)Cc2ccc(Cl)cc2)cn1 | -12%
O=C(NCCN1CCOCC1)c1ccccc1-c1ccccc1 | 0.439%
